The target in test [1] is Protein kinase C gamma type (Homo sapiens) (UniProt P05129). The conditions noted are these: at 1 µM.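 Also: each value is an averaged percent inhibition of the enzyme.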
For test [2], the target named is T1, Protein kinase C iota type (Homo sapiens) (UniProt P41743).
T1 sequence (whole entry): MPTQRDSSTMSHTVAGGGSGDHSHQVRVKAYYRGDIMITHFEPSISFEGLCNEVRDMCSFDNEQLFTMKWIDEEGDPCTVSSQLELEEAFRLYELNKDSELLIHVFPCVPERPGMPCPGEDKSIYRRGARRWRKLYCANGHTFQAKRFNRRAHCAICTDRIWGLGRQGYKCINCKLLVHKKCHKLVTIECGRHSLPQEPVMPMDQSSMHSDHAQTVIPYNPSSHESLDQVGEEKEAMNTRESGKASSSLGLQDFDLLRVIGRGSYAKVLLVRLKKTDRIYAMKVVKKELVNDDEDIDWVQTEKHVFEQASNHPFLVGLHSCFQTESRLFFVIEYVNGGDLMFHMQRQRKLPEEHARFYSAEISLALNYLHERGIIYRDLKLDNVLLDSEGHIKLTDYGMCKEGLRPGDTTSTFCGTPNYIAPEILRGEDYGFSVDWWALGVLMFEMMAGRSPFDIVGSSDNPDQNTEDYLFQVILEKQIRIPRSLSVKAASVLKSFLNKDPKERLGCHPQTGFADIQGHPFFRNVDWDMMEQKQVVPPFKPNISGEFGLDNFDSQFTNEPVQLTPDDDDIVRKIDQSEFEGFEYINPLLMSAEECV
The conditions noted are these: at 0.1 µM.

For test [3], the target named is T1, Protein kinase C iota type (Homo sapiens). As to conditions: at 1 µM.
Test [4] concerns the target Protein kinase C theta type (Homo sapiens) (UniProt Q04759). The conditions noted are these: at 0.1 µM.
For test [5] the target is unchanged. As to conditions: at 1 µM.
Test [6] deals with Protein kinase C beta type (Homo sapiens) (UniProt P05771). As to conditions: at 0.1 µM.
Test [7] has the same target. The conditions noted are these: at 1 µM.
For test [8], the target named is T2, Serine/threonine-protein kinase D1 (Homo sapiens) (UniProt Q15139).
T2 sequence (whole entry): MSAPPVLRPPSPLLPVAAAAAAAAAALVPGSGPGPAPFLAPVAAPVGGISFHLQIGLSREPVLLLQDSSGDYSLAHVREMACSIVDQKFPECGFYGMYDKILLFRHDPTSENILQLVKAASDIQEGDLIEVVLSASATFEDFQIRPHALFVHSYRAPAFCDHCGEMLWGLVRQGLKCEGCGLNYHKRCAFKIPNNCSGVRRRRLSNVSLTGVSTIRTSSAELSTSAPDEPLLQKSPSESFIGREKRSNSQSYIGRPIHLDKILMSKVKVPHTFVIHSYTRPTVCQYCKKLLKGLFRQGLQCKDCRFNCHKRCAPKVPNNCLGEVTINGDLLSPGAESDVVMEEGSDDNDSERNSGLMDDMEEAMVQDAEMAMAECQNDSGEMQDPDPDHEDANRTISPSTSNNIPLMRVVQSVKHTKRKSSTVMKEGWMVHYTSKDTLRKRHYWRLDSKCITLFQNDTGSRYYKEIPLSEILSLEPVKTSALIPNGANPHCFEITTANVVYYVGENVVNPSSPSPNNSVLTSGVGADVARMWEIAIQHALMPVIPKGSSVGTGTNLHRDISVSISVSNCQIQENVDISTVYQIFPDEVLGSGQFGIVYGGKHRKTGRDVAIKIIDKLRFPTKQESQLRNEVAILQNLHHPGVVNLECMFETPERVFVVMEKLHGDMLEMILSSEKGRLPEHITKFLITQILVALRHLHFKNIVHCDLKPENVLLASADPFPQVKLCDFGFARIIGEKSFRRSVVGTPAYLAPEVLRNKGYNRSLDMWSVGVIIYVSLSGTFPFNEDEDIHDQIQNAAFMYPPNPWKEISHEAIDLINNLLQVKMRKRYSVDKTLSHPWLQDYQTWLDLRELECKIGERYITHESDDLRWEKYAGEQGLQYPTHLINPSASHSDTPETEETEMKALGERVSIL
The conditions noted are these: at 0.1 µM.

Test [9] addresses T2, Serine/threonine-protein kinase D1 (Homo sapiens). As to conditions: at 1 µM.
Test [10] concerns the target T3, Serine/threonine-protein kinase D2 (Homo sapiens) (UniProt Q9BZL6).
T3 sequence (whole entry): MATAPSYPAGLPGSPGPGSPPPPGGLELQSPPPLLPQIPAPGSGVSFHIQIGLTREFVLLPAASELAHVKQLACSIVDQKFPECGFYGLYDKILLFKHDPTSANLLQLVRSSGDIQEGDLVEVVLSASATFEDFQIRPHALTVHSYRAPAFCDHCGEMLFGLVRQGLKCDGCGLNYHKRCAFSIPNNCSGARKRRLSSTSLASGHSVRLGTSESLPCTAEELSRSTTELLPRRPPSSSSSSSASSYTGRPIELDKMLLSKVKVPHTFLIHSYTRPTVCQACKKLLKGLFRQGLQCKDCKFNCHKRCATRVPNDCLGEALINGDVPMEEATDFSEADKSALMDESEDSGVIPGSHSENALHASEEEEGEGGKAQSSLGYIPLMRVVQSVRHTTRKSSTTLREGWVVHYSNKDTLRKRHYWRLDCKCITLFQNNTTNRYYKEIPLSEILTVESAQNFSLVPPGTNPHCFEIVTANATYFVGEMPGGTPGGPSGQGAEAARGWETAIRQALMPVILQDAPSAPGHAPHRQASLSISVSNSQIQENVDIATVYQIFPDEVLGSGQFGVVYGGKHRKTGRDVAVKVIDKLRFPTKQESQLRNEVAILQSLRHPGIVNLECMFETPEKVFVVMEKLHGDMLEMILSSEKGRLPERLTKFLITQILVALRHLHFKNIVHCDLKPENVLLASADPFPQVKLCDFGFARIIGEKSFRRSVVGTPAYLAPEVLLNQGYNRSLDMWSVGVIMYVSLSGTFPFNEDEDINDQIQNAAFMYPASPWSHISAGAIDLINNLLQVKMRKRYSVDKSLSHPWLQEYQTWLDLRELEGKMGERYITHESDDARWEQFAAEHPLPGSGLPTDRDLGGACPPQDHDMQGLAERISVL
As to conditions: at 0.1 µM.

Test [11] has as its target T3, Serine/threonine-protein kinase D2 (Homo sapiens). As to conditions: at 1 µM.
The target in test [12] is T4, Serine/threonine-protein kinase D3 (Homo sapiens) (UniProt O94806).
T4 sequence (whole entry): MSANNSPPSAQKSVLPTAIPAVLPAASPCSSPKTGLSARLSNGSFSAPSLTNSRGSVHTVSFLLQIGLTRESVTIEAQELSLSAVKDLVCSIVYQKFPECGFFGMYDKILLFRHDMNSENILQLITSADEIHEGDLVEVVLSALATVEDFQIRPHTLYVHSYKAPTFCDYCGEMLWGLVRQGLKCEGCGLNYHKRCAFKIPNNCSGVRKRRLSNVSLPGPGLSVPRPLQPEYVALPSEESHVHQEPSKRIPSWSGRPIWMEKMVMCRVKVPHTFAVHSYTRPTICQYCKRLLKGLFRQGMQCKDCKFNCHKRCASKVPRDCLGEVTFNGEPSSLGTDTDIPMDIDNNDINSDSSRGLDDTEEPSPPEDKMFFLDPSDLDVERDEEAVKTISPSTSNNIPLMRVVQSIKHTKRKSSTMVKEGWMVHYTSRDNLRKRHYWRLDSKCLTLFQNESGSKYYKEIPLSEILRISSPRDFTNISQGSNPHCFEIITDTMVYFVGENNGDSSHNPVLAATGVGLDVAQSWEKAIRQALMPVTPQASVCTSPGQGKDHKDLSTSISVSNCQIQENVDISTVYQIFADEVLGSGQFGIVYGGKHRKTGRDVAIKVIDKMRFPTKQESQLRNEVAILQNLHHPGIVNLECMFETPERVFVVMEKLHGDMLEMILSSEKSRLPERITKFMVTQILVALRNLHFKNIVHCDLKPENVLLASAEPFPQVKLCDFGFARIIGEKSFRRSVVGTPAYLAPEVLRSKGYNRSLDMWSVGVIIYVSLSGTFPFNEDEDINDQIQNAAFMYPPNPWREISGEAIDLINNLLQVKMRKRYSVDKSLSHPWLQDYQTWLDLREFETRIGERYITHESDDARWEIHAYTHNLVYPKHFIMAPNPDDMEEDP
The conditions noted are these: at 0.1 µM.

For test [13], the target named is T4, Serine/threonine-protein kinase D3 (Homo sapiens). As to conditions: at 1 µM.
The target in test [14] is T5, cGMP-dependent protein kinase 1 (Homo sapiens) (UniProt Q13976).
T5 sequence (whole entry): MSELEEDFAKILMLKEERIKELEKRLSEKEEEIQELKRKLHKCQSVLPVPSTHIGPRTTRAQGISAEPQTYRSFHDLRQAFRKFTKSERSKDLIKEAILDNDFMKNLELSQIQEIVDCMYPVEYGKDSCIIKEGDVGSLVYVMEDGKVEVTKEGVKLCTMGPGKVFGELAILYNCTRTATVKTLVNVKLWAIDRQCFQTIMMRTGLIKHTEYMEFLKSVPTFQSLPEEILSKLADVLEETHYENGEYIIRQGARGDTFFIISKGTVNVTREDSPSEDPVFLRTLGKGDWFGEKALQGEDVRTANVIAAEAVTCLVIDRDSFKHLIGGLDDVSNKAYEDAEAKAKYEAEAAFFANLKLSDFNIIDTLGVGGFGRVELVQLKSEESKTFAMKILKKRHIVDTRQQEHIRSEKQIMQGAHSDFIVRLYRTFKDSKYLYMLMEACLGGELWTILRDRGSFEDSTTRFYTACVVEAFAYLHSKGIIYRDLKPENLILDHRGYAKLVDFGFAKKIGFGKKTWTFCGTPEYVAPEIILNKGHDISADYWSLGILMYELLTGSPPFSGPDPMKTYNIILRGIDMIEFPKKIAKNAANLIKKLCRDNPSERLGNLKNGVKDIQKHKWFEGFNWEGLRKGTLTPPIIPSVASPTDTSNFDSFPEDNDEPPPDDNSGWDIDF
As to conditions: at 0.1 µM.

The target in test [15] is T5, cGMP-dependent protein kinase 1 (Homo sapiens). As to conditions: at 1 µM.
The target of test [16] is T6, cGMP-dependent protein kinase 2 (Homo sapiens) (UniProt Q13237).
T6 sequence (whole entry): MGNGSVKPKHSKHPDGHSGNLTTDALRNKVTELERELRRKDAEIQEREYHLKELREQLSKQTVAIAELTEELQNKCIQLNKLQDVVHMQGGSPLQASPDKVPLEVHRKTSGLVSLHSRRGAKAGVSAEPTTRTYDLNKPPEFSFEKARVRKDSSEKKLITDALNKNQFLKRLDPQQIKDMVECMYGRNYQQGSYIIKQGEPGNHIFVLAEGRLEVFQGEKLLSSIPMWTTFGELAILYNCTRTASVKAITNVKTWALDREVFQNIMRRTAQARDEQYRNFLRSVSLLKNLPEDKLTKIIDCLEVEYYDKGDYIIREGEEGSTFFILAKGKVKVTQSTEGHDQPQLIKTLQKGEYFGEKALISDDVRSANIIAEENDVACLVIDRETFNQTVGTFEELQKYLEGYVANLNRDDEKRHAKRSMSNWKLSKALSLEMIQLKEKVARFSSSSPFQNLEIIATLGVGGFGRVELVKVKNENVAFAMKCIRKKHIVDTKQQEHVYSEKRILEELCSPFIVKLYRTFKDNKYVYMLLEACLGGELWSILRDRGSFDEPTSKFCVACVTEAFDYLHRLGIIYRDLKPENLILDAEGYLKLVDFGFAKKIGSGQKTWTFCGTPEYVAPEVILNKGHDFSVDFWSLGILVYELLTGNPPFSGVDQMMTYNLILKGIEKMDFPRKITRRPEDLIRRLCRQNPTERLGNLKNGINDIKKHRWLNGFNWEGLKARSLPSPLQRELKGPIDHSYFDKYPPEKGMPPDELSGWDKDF
As to conditions: at 0.1 µM.

The target of test [17] is T6, cGMP-dependent protein kinase 2 (Homo sapiens). The conditions noted are these: at 1 µM.
Test [18] deals with T7, cAMP-dependent protein kinase catalytic subunit PRKX (Homo sapiens) (UniProt P51817).
T7 sequence (whole entry): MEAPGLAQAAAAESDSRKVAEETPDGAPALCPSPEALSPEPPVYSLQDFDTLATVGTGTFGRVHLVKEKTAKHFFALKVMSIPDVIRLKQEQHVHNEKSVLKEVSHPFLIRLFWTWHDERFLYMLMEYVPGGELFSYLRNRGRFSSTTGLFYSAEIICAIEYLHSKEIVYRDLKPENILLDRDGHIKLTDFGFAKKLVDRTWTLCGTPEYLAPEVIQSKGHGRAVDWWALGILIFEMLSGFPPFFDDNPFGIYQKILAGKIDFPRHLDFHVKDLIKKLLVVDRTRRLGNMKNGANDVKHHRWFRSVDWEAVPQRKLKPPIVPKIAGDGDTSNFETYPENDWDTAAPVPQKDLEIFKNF
The conditions noted are these: at 0.1 µM.

Test [19] has as its target T7, cAMP-dependent protein kinase catalytic subunit PRKX (Homo sapiens). The conditions noted are these: at 1 µM.
Test [20] addresses Rho-associated protein kinase 1 (Homo sapiens) (UniProt Q13464). The conditions noted are these: at 0.1 µM.

The structures appear in SMILES notation.

In general, inhibition refers to the change of the read-out against control, counted positive when it falls.

Sequence of Protein kinase C theta type (Homo sapiens) (Q04759 whole entry, looked up): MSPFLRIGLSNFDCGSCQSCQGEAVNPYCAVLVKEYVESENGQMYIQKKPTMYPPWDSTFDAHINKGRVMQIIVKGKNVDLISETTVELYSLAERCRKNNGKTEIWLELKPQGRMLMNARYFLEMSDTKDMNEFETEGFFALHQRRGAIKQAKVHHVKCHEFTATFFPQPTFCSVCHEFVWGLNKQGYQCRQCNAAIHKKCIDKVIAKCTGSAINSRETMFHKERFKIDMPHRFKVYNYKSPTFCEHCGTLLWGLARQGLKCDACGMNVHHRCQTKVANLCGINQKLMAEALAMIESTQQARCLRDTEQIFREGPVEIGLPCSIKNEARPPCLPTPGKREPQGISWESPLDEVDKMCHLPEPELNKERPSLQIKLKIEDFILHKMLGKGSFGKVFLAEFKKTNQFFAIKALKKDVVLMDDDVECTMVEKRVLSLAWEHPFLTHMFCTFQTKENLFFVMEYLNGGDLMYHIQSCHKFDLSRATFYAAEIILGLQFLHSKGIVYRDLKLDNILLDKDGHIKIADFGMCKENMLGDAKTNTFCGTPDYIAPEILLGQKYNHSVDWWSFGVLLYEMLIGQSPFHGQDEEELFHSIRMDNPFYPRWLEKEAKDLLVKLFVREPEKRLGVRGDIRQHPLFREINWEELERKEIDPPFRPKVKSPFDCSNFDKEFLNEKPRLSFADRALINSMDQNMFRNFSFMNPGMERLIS
Sequence of Protein kinase C beta type (Homo sapiens) (P05771 2-671 limits assumed): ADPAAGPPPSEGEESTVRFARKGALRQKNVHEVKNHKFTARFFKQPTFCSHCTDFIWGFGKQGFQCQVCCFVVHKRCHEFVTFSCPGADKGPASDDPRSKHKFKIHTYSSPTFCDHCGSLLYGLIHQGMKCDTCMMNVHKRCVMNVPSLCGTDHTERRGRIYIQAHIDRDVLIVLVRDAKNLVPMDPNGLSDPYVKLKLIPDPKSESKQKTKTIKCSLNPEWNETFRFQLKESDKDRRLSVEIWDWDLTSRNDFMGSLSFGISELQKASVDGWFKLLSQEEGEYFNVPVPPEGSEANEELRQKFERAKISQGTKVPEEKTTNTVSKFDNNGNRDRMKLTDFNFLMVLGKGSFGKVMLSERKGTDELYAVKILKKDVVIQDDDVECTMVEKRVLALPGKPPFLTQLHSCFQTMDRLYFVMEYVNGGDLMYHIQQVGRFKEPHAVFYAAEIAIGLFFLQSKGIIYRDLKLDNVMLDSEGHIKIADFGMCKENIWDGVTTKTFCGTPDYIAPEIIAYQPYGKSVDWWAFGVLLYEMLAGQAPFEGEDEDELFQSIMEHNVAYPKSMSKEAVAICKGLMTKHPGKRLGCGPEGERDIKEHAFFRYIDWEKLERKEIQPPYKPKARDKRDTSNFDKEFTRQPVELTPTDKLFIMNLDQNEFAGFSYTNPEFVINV
Sequence of Rho-associated protein kinase 1 (Homo sapiens) (Q13464 2-1354 limits assumed): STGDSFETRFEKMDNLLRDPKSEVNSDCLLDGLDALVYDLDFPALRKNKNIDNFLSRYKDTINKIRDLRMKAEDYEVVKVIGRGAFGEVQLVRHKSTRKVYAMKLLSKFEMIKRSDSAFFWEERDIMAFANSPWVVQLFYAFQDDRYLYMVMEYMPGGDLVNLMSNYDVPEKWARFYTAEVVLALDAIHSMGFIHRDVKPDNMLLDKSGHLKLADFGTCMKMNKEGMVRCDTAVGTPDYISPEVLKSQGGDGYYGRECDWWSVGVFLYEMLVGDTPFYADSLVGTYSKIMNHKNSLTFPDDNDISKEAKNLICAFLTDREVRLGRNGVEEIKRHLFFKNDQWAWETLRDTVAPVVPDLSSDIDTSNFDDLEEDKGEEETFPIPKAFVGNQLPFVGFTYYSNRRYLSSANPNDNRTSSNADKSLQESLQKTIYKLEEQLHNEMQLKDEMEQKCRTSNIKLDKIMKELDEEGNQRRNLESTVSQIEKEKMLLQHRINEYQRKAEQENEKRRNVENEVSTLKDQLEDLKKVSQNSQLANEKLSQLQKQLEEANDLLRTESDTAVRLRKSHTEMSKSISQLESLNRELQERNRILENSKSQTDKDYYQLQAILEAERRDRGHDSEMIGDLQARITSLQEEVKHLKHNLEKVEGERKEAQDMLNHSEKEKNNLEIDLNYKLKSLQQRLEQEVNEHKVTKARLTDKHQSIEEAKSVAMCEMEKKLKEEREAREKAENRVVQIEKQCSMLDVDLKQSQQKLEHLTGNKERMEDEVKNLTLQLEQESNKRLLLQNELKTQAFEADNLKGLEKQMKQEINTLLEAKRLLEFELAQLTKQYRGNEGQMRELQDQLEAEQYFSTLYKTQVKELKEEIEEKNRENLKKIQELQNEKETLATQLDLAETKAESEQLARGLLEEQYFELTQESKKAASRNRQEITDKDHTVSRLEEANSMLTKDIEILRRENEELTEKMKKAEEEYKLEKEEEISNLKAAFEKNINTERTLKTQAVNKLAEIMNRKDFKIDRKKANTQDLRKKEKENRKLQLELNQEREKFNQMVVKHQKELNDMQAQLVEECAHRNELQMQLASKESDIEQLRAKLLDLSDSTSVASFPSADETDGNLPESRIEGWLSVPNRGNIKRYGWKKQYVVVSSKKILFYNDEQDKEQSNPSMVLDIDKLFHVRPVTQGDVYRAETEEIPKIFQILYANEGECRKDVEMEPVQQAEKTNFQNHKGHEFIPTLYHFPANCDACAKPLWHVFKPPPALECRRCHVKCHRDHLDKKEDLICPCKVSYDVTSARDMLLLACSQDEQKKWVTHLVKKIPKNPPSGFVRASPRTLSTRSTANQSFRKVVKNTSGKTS

`CN1CCN(CCCNc2nc3ccc(Oc4ccc(NC(=O)Nc5cc(C(F)(F)F)ccc5F)cc4)cc3[nH]2)CC1`: the inhibition in test [1] is 2.83%; in test [2] it was 1.14%; in test [3], 1.05%; in test [4], -0.2%; in test [5], -0.32%; in [6], 2.09%. Further, the inhibition in [7] was 2.68%; in test [8] it was -0.88%; in [9], -1.77%; in test [10] it was -2.52%; in test [11], -0.73%; in test [12] it was -2.59%. Also, the inhibition in test [13] is -1.97%; in [14] it was 3.15%; in test [15], 3.23%; in [16], 3.62%; in test [17], 2.7%; in test [18], 2.54%. The inhibition was 1.08% in test [19] and 1.94% in test [20].

`C#Cc1cccc(Nc2ncnc3ccc(OCCCCNCCS(C)(=O)=O)cc23)c1`: the inhibition in test [1] worked out at 7.74%; in test [2], 2.69%; in test [3], 1.19%; in test [4], 3.71%; in test [5], 5.27%; in [6] it was 1.93%. The inhibition came to 6.61% in test [7]; 2.59% in [8]; 25% in test [9]; 4.1% in [10]; 26.7% in test [11]; 3.35% in test [12]. Moreover, the inhibition in [13] came to 15%; in test [14] it was 1.04%; in [15], 7.37%; in [16] it was 2.75%; in test [17], 8.83%; in test [18], 2.48%. The values for the inhibition in [19] and in test [20] were 4.38% and 1.86%, respectively.

The values are drawn from ChEMBL document CHEMBL1961873, “Compounds: GSK PKIS; Assays: Nanosyn kinase panel” (2012).
